HP1b chromo inh: HP1-beta chromodomain-methylated histone interaction inhibition | AlphaScreen HP1-beta / biotin-H3K9me3 peptide binding | Potency, µM (highest dose often 114 µM), inactives show at the highest dose activity change, negative = inhibition, hits mostly inhibitors | 390,000 tested, 0.56% active | AID 540317; also: nearly all actives have a fitted effect of over 70% in size
Target sequence (P83916 whole entry, looked up): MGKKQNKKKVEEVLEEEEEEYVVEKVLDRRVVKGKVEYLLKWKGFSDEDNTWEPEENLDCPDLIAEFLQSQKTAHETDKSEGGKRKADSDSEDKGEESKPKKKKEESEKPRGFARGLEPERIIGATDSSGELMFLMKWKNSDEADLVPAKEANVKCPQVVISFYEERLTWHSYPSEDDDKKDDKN
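Compound inhibition of the preformed complex between 50 nM HP1-beta and 50 nM biotinylated H3K9me3 peptide was read by AlphaScreen. Buffer was PBS pH 7.4 with 0.01% Tween-20. Incubations ran 30 min at room temperature, with 10 ug/mL donor/acceptor beads.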
PLK1 PBD block: blocks phosphopeptide binding to human PLK1 polo-box domain. P53350. Plk1 PBD binding of FITC phosphopeptide, fluorescence polarization. Potency, µM, for inactives: max response, negative = inhibition, actives largely listed as inhibitors. 360,000 tested, 2.8% active. AID 720504; also: series mostly up to about 57 µM; % is scaled to controls: 0 for no effect and ±100 for the full control effect; nearly all actives have a fitted effect of over 65% in size
VDR inh: blocks the human vitamin D receptor. P11473. VDR-SRC2-3 peptide fluorescence polarization, 2 h. Potency, µM, for the others: max response, negative = inhibition, most hits filed as inhibitors. 400,000 tested, 0.93% active. AID 504847; also: % is scaled to controls: 0 for no effect and ±100 for the full control effect
Target sequence (P11473 whole entry, looked up): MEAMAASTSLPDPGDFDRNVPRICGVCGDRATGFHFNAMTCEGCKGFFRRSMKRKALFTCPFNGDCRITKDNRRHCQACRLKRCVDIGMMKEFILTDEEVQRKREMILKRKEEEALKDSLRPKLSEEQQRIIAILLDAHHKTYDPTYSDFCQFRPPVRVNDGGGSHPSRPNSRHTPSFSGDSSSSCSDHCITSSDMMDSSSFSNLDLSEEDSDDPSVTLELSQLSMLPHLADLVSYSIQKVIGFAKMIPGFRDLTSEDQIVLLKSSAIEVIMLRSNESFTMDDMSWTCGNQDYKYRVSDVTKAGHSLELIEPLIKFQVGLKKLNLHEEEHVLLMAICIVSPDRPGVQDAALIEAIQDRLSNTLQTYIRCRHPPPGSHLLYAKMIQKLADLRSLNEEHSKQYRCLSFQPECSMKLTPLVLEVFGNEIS
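Measured by FP: displacement of SRC2-3 coactivator peptide from VDR by library compounds, following a two-hour ambient incubation.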
BAZ2B inh: blocks human BAZ2B | Q9UIF8 | AlphaScreen BAZ2B-H3K14Ac peptide displacement | Potency, µM (series often up to 114 µM), for the others: at the highest dose activity change, negative = inhibition, actives largely listed as inhibitors | 360,000 tested, 4.4% active; also: % is scaled to controls: 0 for no effect and ±100 for the full control effect; nearly all actives have a fitted effect of over 60% in size
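AlphaScreen luminescence quantifies BAZ2B engagement of H3K14Ac peptide; the protein and biotinylated peptide are both at 50 nM final, buffer PBS pH 7.4 with 0.01% Tween-20, all steps at room temperature.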
G9a block: G9a (human) methyltransferase inhibition; G9a H3K9 monomethylation, AlphaScreen, 2 h; Potency, µM (series often up to 102 µM), inactives show at the top dose activity, negative = inhibition, actives largely listed as inhibitors; 350,000 tested, 8.8% active; also: % is scaled to controls: 0 for no effect and ±100 for the full control effect; nearly all actives have a fitted effect of over 75% in size
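AlphaScreen detection with an anti-monomethyl H3K9 antibody quantified product after a 2 h room-temperature reaction containing 500 nM biotinylated H3K9 peptide, 20 µM SAM and 20 nM enzyme, which had been preincubated 15 min with compound.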
JMJD2A Tudor: JMJD2A Tudor domain (human) inhibition; O75164; 390,000 tested, 4.4% active; Potency, µM (top dose mostly 114 µM), for inactives: at the top dose activity change, negative = inhibition, usual class: inhibitors; AlphaScreen JMJD2A-Tudor / H3K4me3 peptide binding; AID 504339; also: % is scaled to controls: 0 for no effect and ±100 for the full control effect; nearly all actives have a fitted effect of over 50% in size
* marks the source's active call; other numbers are inactive results; ? = inconclusive; · = no result given; [ ] = dose if it differs, or a comment. A selection: hits, their analogues and other compounds. The true share with any hit is near 11%. Calls follow the shape of the dose curve; as a rule, active = well fitted curve in the direction sought with a large enough effect; inconclusive = small, poorly fitted or top-dose-only effect, or another doubt; inactive = no such curve, though single readings can be large; an effect the other way counts as inactive or inconclusive. Potency is read from the fitted curve at half-maximal effect.

SMILES	HP1b chromo inh	PLK1 PBD block	VDR inh	BAZ2B inh	G9a block	JMJD2A Tudor
CCn1c(=O)c(C(=O)NCc2cccnc2)c(O)c2ccccc21	18%	4%	-2%	29%	6%[59 µM]	40µM*
Cc1ccc(NC(=O)CSc2nc3ccc(NC(=O)CCc4ccccc4)cc3s2)c(C)c1	14%	·	9%	-10%	3%[59 µM]	-8%
Cc1ccc(C)c(Cn2c(=O)n(CCCC(=O)NCc3ccco3)c(=O)c3sccc32)c1	?	30µM*	12%	9%	-6%	?
CCOc1ccc2oc(C(=O)N(C)CCc3ccc(OC)c(OC)c3)c(C)c2c1	25%	-6%	12%	-28%	5%[12.7 µM]	-20%
O=C(/C=C/c1ccc(O)c(O)c1)OCCc1ccccc1	-24%	3%	-7%	·	3.5µM*	89µM*
Cc1nc2nc(NC(=O)C(C)C)[nH]n2c(=O)c1Cc1ccccc1	-4%	·	2%	-12%	-35%[59 µM]	-30%
Cc1nc(-c2ccc(S(=O)(=O)N3CCN(C4c5ccccc5-c5ccccc54)CC3)s2)cs1	?	-3%	-18%	-29%	56µM*	-12%
CCOC(=O)c1n[nH]n2c1nc(=S)c1ccccc12	13%	-22%	-6%	-27%	10µM*	89µM*
CCOC1=C2CN(S(=O)(=O)c3ccc(C)cc3)C(c3ccc(C)cc3)CC2N(S(=O)(=O)c2ccc(C)cc2)C(c2ccccc2)C1 (stereo unspecified)	·	-9%	·	·	·	·
Cc1cc(O)c(/C=N/OCc2ccc(Cl)cc2Cl)c(=O)o1	10%	?	-8%	1%	20µM*	?
CNC(=S)N1N=C(c2ccc(C)cc2)CC1c1ccc(N(C)C)cc1 (stereo unspecified)	50µM*	-9%	-24%	10µM*	14µM*	32µM*
O=[N+]([O-])c1ccc(-c2cn(-c3ccccc3)c(=S)[nH]2)cc1	10%	-11%	10%	5%	?	-13%
Cc1cccnc1Nc1nc(-c2ccc(O)c(O)c2)cs1	?	?	-24%	40µM*	11µM*	45µM*
CC(C)CCC(CCNCc1ccccn1)c1ccc2c(c1)OCO2 (stereo unspecified)	10%	-5%	-14%	56µM*	16µM*	40µM*
O=C(c1ccc2[nH]c(=O)c(=O)[nH]c2c1)N1CCN(c2ccccc2)CC1	21%	-20%	-21%	-27%	15%	-17%
Cc1ccc2cccc(N=Cc3c(C)[nH]n(-c4ccccc4)c3=O)c2n1	-21%	-1%	-19%	-35%	10µM*	?
Cc1ccc(-n2c(-c3ccc(Cl)cc3Cl)n[nH]c2=S)cc1	1%	-21%	-10%	0%	·	-42%
O=C(NCCCn1ccnc1)/C(=C\c1ccccc1Cl)NC(=O)c1ccccc1	31%	-9%	-5%	?	·	-11%
COc1cc2c(cc1OC)n(Cc1ccc([N+](=O)[O-])cc1)c(=O)n1nc(-c3ccccc3)nc21	6%	·	2%	-3%	16%[59 µM]	-11%
O=C(Nc1nc(-c2ccncc2)cs1)c1ccco1	21%	-20%	-16%	-9%	35µM*	-15%
O=C(Cn1c(=O)nc(-c2ccccc2)c2ccccc21)NCc1ccc(F)cc1	10%	·	8%	-1%	8%[59 µM]	-5%
O=C(COc1ccc(Cl)cc1)Nc1nnc(C2=COCCO2)o1	18%	-15%	1%	20µM*	7%	3.5µM*
CCOC(=O)c1cc(-c2ccc(OC)cc2)n(CCC(=O)NCc2ccc(OC)cc2)c1C	31%	·	7%	2%	-36%[59 µM]	3%
CCCCC/C=C\C/C=C\C/C=C\C/C=C\CCCCCC(=O)NCCCC(=O)O	·	·	-6%	·	·	·
CC(=O)Nc1nnc(SCC(=O)NCC2CCCO2)s1 (stereo unspecified)	27%	-8%	-18%	57%	?	-9%
SMILES	HP1b chromo inh	PLK1 PBD block	VDR inh	BAZ2B inh	G9a block	JMJD2A Tudor
Cc1ccc(NC(=O)CN(C)C(=O)Cc2coc3cc(C)c(C)cc23)cc1	12%	-3%	9%	·	·	-23%
O=C(N/N=C/c1cc([N+](=O)[O-])ccc1O)c1ccc(COc2ccc3c(c2)CCC3)o1	?	?	-3%	45µM*	·	?
CN(C)CCC(=O)c1ccc(Cl)cc1	18%	4.2µM*	-24%	-3%	6.3µM*	-8%[57.1 µM]
CCOC(=O)c1ccc(S(=O)(=O)N2CCN(C3CCCC3)CC2)cc1	20%	-5%	6%	-19%	-10%	-14%
CC(C)(C)n1cnc2cc(NC(=O)c3cccs3)ccc21	38%	-5%	12%	-20%	40µM*	-14%
O=C(O)c1ccc(CSc2nc3ccccc3c(=O)n2-c2ccccc2)cc1	49%	-3%	-22%	-19%	7%	5%
N=c1sccn1CC(=O)Nc1ccc([N+](=O)[O-])cc1Cl	52%	-22%	-8%	-4%	7%[59 µM]	-7%
CCN(CC)/C(Sc1ccccc1)=C(/C(Cl)=C(Cl)Cl)[N+](=O)[O-]	17%	?	-10%	-32%	?	-21%
CCCc1cc(=O)oc2cc(C)cc(OC(C)C(=O)NCc3ccccn3)c12 (stereo unspecified)	52%	-17%	2%	-21%	1%	-6%
Nc1c(C(=O)NCCc2ccccc2)sc2nc(N3CCOCC3)c3c(c12)CCCC3	79%	-25%	-7%	-1%	16µM*	-6%
N#Cc1c(-c2ccccc2)c(-c2ccccc2)nn(CC(=O)NNC(=O)Nc2ccc(Cl)c(Cl)c2)c1=O	-6%	-1%	11%	?	?	?
CC(C)/C=C1\CC/C(=C\c2cccnc2)C1=O	14%[57 µM]	0%	-16%	?	10%[59 µM]	-10%
O=C(CCCc1nc2ccccc2s1)NC1CCOC1=O (stereo unspecified)	30%	10%	14%	-2%	27%	-5%
Cc1ccoc1C(=O)NCCCNC(=O)c1occc1C	?	27µM*	?	16%	5%[12.7 µM]	?
CCc1ccc[n+](-c2nc3ccccc3nc2C(=C=[N-])C#N)c1	30%	-23%	14%	-35%	?	-6%
CCOC(=O)c1ccccc1NC(=O)CSc1nccn1C	16%	-8%	1%	-2%	-11%[59 µM]	0%
CN1CC2(Cc3c1ccc1ccccc31)C(=O)OC(C)(C)OC2=O	41%	-16%	4%	3%	?	15%[57.1 µM]
C/C(=N/NS(=O)(=O)c1cccc([N+](=O)[O-])c1)c1ccncc1	39%	3µM*	28µM*	?	35µM*	-18%
CCOC(=O)C1CCCN(C(=O)COC(=O)C2=COCCO2)C1 (stereo unspecified)	-3%	-6%	-8%	?	50µM*	50µM*
COc1cc(CNCc2cccnc2)ccc1OCC(=O)NC(C)(C)C	33%	-14%	-15%	-34%	?	-20%
CCC(C)n1ncn(-c2ccc(N3CCN(c4ccc(O)cc4)CC3)cc2)c1=O (stereo unspecified)	?	-2%	-11%	-32%	7.9µM*	89µM*

Assay outcomes as filed in PubChem.
